According to PubChem BioAssay (NCI):
This is part of a sample that, as a whole, favours compounds with a hit. Of some 83,000 tested, about 20% had one in any assay.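 Single-concentration screen, 48 h exposure, 96-well plates. Endpoint: percent growth. Below 10 = active.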 Calls of active or inactive are those of the source.

What was measured:
Experiment in all cases: NCI-60 one-dose screen, 48 h (100 = growth as untreated, 0 = no growth, -100 = all killed)
[1] = test system: NCI-H226 lung; conditions: 10 µM unless noted
[2] = test system: HOP-62 NSCLC; conditions: 10 µM unless noted
[3] = test system: SNB-19 CNS; conditions: 10 µM unless noted
[4] = test system: U251 CNS; conditions: 10 µM unless noted
[5] = test system: EKVX NSCLC; conditions: 10 µM unless noted
[6] = test system: TK-10 renal; conditions: 10 µM unless noted
[7] = test system: CCRF-CEM leukemia; conditions: 10 µM unless noted
[8] = test system: RPMI-8226 leukemia; conditions: 10 µM unless noted
[9] = test system: SK-OV-3 ovarian; conditions: 10 µM unless noted
[10] = test system: HS 578T breast; conditions: 10 µM unless noted
[11] = test system: T-47D breast; conditions: 10 µM unless noted
[12] = test system: BT-549 breast; conditions: 10 µM
[13] = test system: MCF7 breast; conditions: 10 µM unless noted
[14] = test system: HOP-92 NSCLC; conditions: 10 µM unless noted
[15] = test system: NCI-H522 lung; conditions: 10 µM unless noted
[16] = test system: HCC-2998 colon; conditions: 10 µM unless noted
[17] = test system: NCI-H322M lung; conditions: 10 µM unless noted
[18] = test system: SR leukemia; conditions: 10 µM
[19] = test system: IGROV1 ovarian; conditions: 10 µM

Measured: growth

Cc1cccc(N=C2c3cc([N+](=O)[O-])ccc3-c3c2cc([N+](=O)[O-])cc3[N+](=O)[O-])c1
inactive: [1] 80.1% | [2] 61.7% | [3] 82.5% | [4] 40.3% | [5] 75.4% | [6] 56.1% | [7] 21.4% | [9] 119% | [10] 101% | [12] 81.8% | [13] 21.3%
active: [8] -8.81% | [11] -25.1%

NCCc1cc(O)c(O)cc1O
inactive: [1] 99.1% | [2] 105% | [14] 85.4% | [3] 100% | [4] 95.4% | [5] 102% | [6] 95.3% | [7] 65.7% | [8] 48.4% | [9] 99% | [10] 120% | [11] 100% | [12] 90.9% | [13] 105% | [16] 103%
active: [15] -11.5%

CCN1CC2(CN(CC)C1=S)C(=O)NC(=O)NC2=O
inactive: [17] 107% | [2] 90.1% | [14] 53.9% | [15] 84.7% | [5] 99% | [6] 98.5% | [7] 101% | [18] 114% | [8] 100% | [9] 97.4% | [19] 103% | [10] 104% | [11] 90.4% | [12] 91.4% | [13] 92.5% | [16] 99.7%

CC1([N+](=O)[O-])COP(=O)(Nc2ccc(F)cc2)OC1 (centres undefined)
inactive: [1] 101% | [14] 118% | [15] 89.4% | [3] 107% | [5] 115% | [6] 95.1% | [7] 96.3% | [18] 84.2% | [9] 101% | [19] 103% | [10] 103% | [11] 82.9% | [12] 96.8% | [13] 100%
